This note sets out measurements from ChEMBL document CHEMBL3433997, “St. Jude Leishmania screening dataset” (2016).

This test deals with Solute carrier family 2, facilitated glucose transporter member 1 (Homo sapiens) (UniProt P11166). Briefly: ST_JUDE_LEISH: Cytotoxicity at 2uM final concentration against transgenic Leishmania Mexicana promastigotes LmGLUT1 that are glucose transport deficient and complemented with the human glucose transporter GLUT1. Activity is measured by DNA content using SYBR green in vitro. Format: functional.
Chain of Solute carrier family 2, facilitated glucose transporter member 1 (Homo sapiens) (P11166 whole entry): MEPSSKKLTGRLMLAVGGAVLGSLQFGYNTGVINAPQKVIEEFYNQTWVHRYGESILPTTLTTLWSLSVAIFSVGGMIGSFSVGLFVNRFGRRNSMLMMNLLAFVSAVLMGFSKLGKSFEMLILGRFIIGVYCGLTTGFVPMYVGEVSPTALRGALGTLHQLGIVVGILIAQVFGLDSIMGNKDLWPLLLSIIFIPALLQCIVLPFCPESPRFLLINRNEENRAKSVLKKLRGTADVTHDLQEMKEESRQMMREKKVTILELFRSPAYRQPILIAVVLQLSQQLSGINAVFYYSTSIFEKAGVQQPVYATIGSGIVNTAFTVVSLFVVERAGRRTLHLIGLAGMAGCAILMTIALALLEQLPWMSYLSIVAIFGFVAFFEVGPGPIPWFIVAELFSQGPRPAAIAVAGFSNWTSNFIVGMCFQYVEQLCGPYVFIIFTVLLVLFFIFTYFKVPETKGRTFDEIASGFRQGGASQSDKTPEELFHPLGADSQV
Regarding `CC(=O)Nc1nc(C(=O)Nc2cccc(-c3ccc(-c4nc5cc(F)ccc5[nH]4)cc3)c2)cs1`, the inhibition (in general, the change of the read-out against control, counted positive when it falls) was determined as 2.38%.
For `COc1ccc2nccc(N3CCC(CCNCc4ccc5c(n4)NC(=O)CS5)CC3)c2n1`, the inhibition was 4.06%.
For `O=C(Nc1ccc(-c2nc3ccc(NC(=O)c4ccc(Br)cc4)cc3[nH]2)cc1)c1ccc(Br)cc1`, the inhibition was -0.81%.
`Cc1ccc(CNC(=O)[C@H](Cc2ccccc2)Nc2cc(C)nc(NCC3CCCCC3)n2)cc1`: the inhibition is 3.25%.
In the case of `O=C(Nc1ccsc1)Nc1cccc(-c2ccc(-c3nc4cc(C(F)(F)F)ccc4[nH]3)cc2)c1` it was 6.66%.
The same measure for `Cc1cccc2nc(-c3cccc(-c4cccc(C(=O)NCc5nccn5C)c4)c3)[nH]c12`: 11.5%; for `CCN(CC)CCNc1ccnc2c3ccccc3n(C)c12`: -1.54%.
On to `COCCCNC(=O)c1ccc(O)c(-c2cc(Cl)cc(Cl)c2)c1`, for which the inhibition turned out to be 0.32%.
Turning to `CCC(C)c1ccc(O)c(NC(=O)c2cncc(Br)c2)c1` (stereo unspecified), the inhibition is -0.89%.
Turning to `CCCCCCCCOc1ccc(N2C(N)=NC(N)=NC2(C)C)cc1`, the inhibition turned out to be 2.56%.
As to `O=C(Nc1cn(-c2ccc(OCc3cccc(F)c3)c(Cl)c2)c2ncncc12)c1ccncc1`, the inhibition came out at 1.53%.
Consider `CCCC(C)NC[C@@H](O)[C@H](Cc1ccccc1)NC(=O)c1cc(NCC)cc(N2CCCCS2(=O)=O)c1` (stereo partly specified), for which the inhibition is 0.32%.
In the case of `CCN(CCNC(=O)Nc1cc(C(F)(F)F)cc(C(F)(F)F)c1)c1cccc(C)c1`, the inhibition stood at 5.44%.
As for `Cc1cccc2nc(-c3ccc(-c4ccc(CNCC(C)C)cc4)cc3)[nH]c12`, the inhibition stood at 15.3%.
In the case of `Nc1cc(-c2ccc3ccccc3c2)nc2ccccc12` it was 31.2%; in that of `c1csc(-c2nc(NCC3CCCO3)ncc2-c2ccsc2)n1` (stereo unspecified), 1.71%.
